Laboratory results from PubChem BioAssay.
Active and inactive are the calls of the source.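 The calls were made as follows, unless noted: active = visual image review flags a hit and inhibition of aggregation exceeds 20%; inconclusive = visual hit but inhibition at or below 20%; inactive = no hit on visual image review.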

Assay: inhibitors of mutant huntingtin aggregation, primary screen, imaging, exon1htt(103Q)mCFP cells, high-content imaging (AID 483);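 also: compound exposure lasted 3 days before fixation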;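 as to nuclei count: percent of the per-plate median nuclei count of sample wells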
Settings: exon1htt(103Q)mCFP cell line, aggregate imaging, at 2 µM; inhibition of aggregation: stronger effect = higher value; nuclei count: measured here: cell count, toxicity

| Structure (SMILES) | inhibition of aggregation | nuclei count [%] |
| --- | --- | --- |
| CCCCOc1ccc(-c2nnn(C(C)(C)C(=O)OC)n2)cc1 | 7% (inactive) | 67.8 |
| O=c1c2nnn(Cc3ccc(Cl)cc3)c2ncn1Cc1ccc(F)cc1 | -10.3% (inactive) | 130 |
| COc1cc(C2C(C#N)=C(N)OC3=C2C(=O)CC(C)(C)C3)ccc1OC(=O)N1CCOCC1 (stereo not given) | 13.8% (inactive) | 86.6 |
| CCOC(=O)c1[nH]c(C)c(C(=O)Nc2ccc(C)cc2C)c1C | 20.1% (inactive) | 36.6 |
| Cn1cccc1Cc1nnc(SCC(N)=O)n1-c1ccc(F)cc1 | 15.1% (inactive) | 102 |
| COc1cccc(OCCn2ccnc2)c1 | 9.6% (inactive) | 82.1 |
| COc1ccc(CCNC(=O)c2cc(C(C)C)on2)cc1OC | -27% (inactive) | 102 |
| CC(CN1CCCCC1)OC(=O)c1ccc2c(c1)OCO2 (stereo not given) | 27.4% (inactive) | 70.8 |
| COc1ccc(NC(=O)c2oc3ccc(S(=O)(=O)N4CCC5(CC4)OCCO5)cc3c2C)cc1 | 10% (inactive) | 83.1 |
| CC1CCc2c(sc3c2C2=NS(=O)(=O)CCN2C=N3)C1 (stereo not given) | 2.7% (inactive) | 87.1 |
| COc1ccc(/C=N/n2cnnc2SCc2ccc(OC)cc2)cc1 | 1.4% (inactive) | 96.9 |
| CCn1c(CCNC(=O)c2cccs2)nnc1SCC(=O)c1ccc(OC)cc1 | -4.7% (inactive) | 99.7 |
| Cc1ccc2c(c1)C(N1CCCC1=O)CC(c1ccco1)N2 (stereo not given) | 14.5% (inactive) | 94.2 |
| Cc1sc2nc(SCC(=O)Nc3c(C)n(C)n(-c4ccccc4)c3=O)n(C)c(=O)c2c1C | 9% (inactive) | 74.8 |
| COCCN(CCOC)C(=O)c1sc2nc(-c3ccccc3)cn2c1C | -5.6% (inactive) | 119 |
| CCc1ccccc1NC(=O)C(CC)Sc1nc2cc3c(cc2c(=O)n1Cc1ccco1)OCO3 (stereo not given) | -21.1% (inactive) | 115 |
| CCc1c(C(=O)Nc2ncn(Cc3cccc(C)c3)n2)csc1C | 2% (inactive) | 97.3 |
| CCC(=O)N1CCN(c2nc(-c3ccccc3)c3c(c2C#N)CCCC3)CC1 | 0.7% (inactive) | 98.3 |
| COc1ccc(S(=O)(=O)N(C)CC(=O)N2CCCCC2)cc1Cl | 4.2% (inactive) | 94.8 |
| CN(CC(=O)N1CCCCC1)S(=O)(=O)c1cccc2cccnc12 | 9.7% (inactive) | 112 |

| Structure (SMILES) | inhibition of aggregation | nuclei count [%] |
| --- | --- | --- |
| CS(=O)(=O)N(CC(=O)Nc1cccc(F)c1)Cc1ccccc1 | 2.5% (inactive) | 107 |
| O=S(=O)(c1cccc(S(=O)(=O)N2CCC(N3CCCCC3)CC2)c1)N1CCOCC1 | -6.3% (inactive) | 123 |
| Cc1ccc(-c2nc3cc(N)ccc3o2)cc1 | 11.7% (inactive) | 101 |
| COc1ccc(OC)c(C(=O)CSc2nc3ncccc3[nH]2)c1 | 16.2% (inactive) | 113 |
| O=C1c2ccccc2C(Nc2ccc3c(c2)OCO3)N1Cc1ccc2c(c1)OCO2 (stereo not given) | -8.3% (inactive) | 63.8 |
| COc1ccc(-c2nc(C)c(C(C)=O)n2O)cc1OC | 3.6% (inactive) | 102 |
| CCOc1ccc(N(CC(=O)Nc2ccc(F)c(F)c2)S(=O)(=O)c2c(C)noc2C)cc1 | 25.8% (inactive) | 130 |
| CC(=O)Nc1ccc(NS(=O)(=O)c2ccc(Cl)c(C(=O)O)c2)cc1 | 11.4% (inactive) | 124 |
| CC(=O)c1cccc(NC(=O)CCNS(=O)(=O)c2cccc3nsnc23)c1 | -17.6% (inactive) | 104 |
| CCOc1ccccc1-n1nnnc1SCC(=O)Nc1cc2oc3ccccc3c2cc1OC | 4.8% (inactive) | 99.1 |
| COc1cccc(NC(=O)CSc2nnc(Cc3cccn3C)n2-c2ccc(F)cc2)c1 | 38.3% (inactive) | 85.3 |
| CCN1CCN(c2nc(C)nc3c2sc(=S)n3C)CC1 | 7.2% (inactive) | 82.9 |
| CCCc1[nH]nc2c1C(c1cn[nH]c1-c1ccc(F)cc1)C(C#N)=C(N)O2 (stereo not given) | 11.7% (inactive) | 89.8 |
| COC(=O)c1sc(N)c(C(=O)OC)c1COC(=O)C1CC(=O)N(Cc2ccco2)C1 (stereo not given) | -1.7% (inactive) | 100 |
| COC(=O)CCC(NC(=O)c1cc(-c2ccc3c(c2)OCCO3)oc1C)C(=O)OC (stereo not given) | 0.3% (inactive) | 104 |
| CSc1cccc(NC(=O)CN(C)S(=O)(=O)c2ccccc2)c1 | -0.4% (inactive) | 103 |
| CC(C)c1nnc(NC(=O)Cc2cccs2)s1 | 8.9% (inactive) | 114 |
| COc1ccc(NC(=O)CSc2nc3c(c(=O)n2-c2ccc(F)cc2)SCC3)c(OC)c1 | -14.2% (inactive) | 109 |
| CC(C)(CO)NC(=O)CCCOc1ccc(Cl)cc1Cl | 6.2% (inactive) | 97.4 |
| Cc1cc(C)n(-c2ccc(N3CCOCC3)nn2)n1 | -8.5% (inactive) | 100 |

Assay: inhibitors of E-selectin induction by TNFa, primary screen, imaging, HUVEC, immunofluorescence, MLSMR starter and 10KST1 sets (AID 487;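 active = visually confirmed hit in the image check and inhibition above 20%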;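 as to inhibition: signal is fraction of cell area covered by stained E-selectin grains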;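 as to nuclei count: 100% = median nuclei count of all wells on the same plate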)
Settings: HUVEC TNFalpha-induced E-selectin immunofluorescence imaging, at 2 µM; inhibition: stronger effect = higher value; nuclei count: measured here: cell number, toxicity

| Structure (SMILES) | nuclei count [%] | inhibition |
| --- | --- | --- |
| CCCCOc1ccc(-c2nnn(C(C)(C)C(=O)OC)n2)cc1 | 102 | 1.6% (inactive) |
| O=c1c2nnn(Cc3ccc(Cl)cc3)c2ncn1Cc1ccc(F)cc1 | 111 | -19.2% (inactive) |
| COc1cc(C2C(C#N)=C(N)OC3=C2C(=O)CC(C)(C)C3)ccc1OC(=O)N1CCOCC1 (stereo not given) | 112 | -75% (inactive) |
| CCOC(=O)c1[nH]c(C)c(C(=O)Nc2ccc(C)cc2C)c1C | 103 | -53.4% (inactive) |
| Cn1cccc1Cc1nnc(SCC(N)=O)n1-c1ccc(F)cc1 | 125 | -106% (inactive) |
| COc1cccc(OCCn2ccnc2)c1 | 120 | -24.7% (inactive) |
| COc1ccc(CCNC(=O)c2cc(C(C)C)on2)cc1OC | 110 | 2.8% (inactive) |
| CC(CN1CCCCC1)OC(=O)c1ccc2c(c1)OCO2 (stereo not given) | 103 | -45.9% (inactive) |
| COc1ccc(NC(=O)c2oc3ccc(S(=O)(=O)N4CCC5(CC4)OCCO5)cc3c2C)cc1 | 121 | -77.8% (inactive) |
| CC1CCc2c(sc3c2C2=NS(=O)(=O)CCN2C=N3)C1 (stereo not given) | 108 | -5.5% (inactive) |
| COc1ccc(/C=N/n2cnnc2SCc2ccc(OC)cc2)cc1 | 108 | -27.7% (inactive) |
| CCn1c(CCNC(=O)c2cccs2)nnc1SCC(=O)c1ccc(OC)cc1 | 115 | -94.1% (inactive) |
| Cc1ccc2c(c1)C(N1CCCC1=O)CC(c1ccco1)N2 (stereo not given) | 106 | -7.7% (inactive) |
| Cc1sc2nc(SCC(=O)Nc3c(C)n(C)n(-c4ccccc4)c3=O)n(C)c(=O)c2c1C | 118 | 13.4% (inactive) |
| COCCN(CCOC)C(=O)c1sc2nc(-c3ccccc3)cn2c1C | 127 | -55.5% (inactive) |
| CCc1ccccc1NC(=O)C(CC)Sc1nc2cc3c(cc2c(=O)n1Cc1ccco1)OCO3 (stereo not given) | 105 | -3.3% (inactive) |
| CCc1c(C(=O)Nc2ncn(Cc3cccc(C)c3)n2)csc1C | 110 | -66.7% (inactive) |
| CCC(=O)N1CCN(c2nc(-c3ccccc3)c3c(c2C#N)CCCC3)CC1 | 108 | -27.6% (inactive) |
| COc1ccc(S(=O)(=O)N(C)CC(=O)N2CCCCC2)cc1Cl | 87 | -2.3% (inactive) |
| CN(CC(=O)N1CCCCC1)S(=O)(=O)c1cccc2cccnc12 | 124 | -53.1% (inactive) |

| Structure (SMILES) | nuclei count [%] | inhibition |
| --- | --- | --- |
| CS(=O)(=O)N(CC(=O)Nc1cccc(F)c1)Cc1ccccc1 | 106 | -19.3% (inactive) |
| O=S(=O)(c1cccc(S(=O)(=O)N2CCC(N3CCCCC3)CC2)c1)N1CCOCC1 | 106 | -3.7% (inactive) |
| Cc1ccc(-c2nc3cc(N)ccc3o2)cc1 | 115 | -58.1% (inactive) |
| COc1ccc(OC)c(C(=O)CSc2nc3ncccc3[nH]2)c1 | 99.6 | 52.6% (inactive) |
| O=C1c2ccccc2C(Nc2ccc3c(c2)OCO3)N1Cc1ccc2c(c1)OCO2 (stereo not given) | 107 | -0.3% (inactive) |
| COc1ccc(-c2nc(C)c(C(C)=O)n2O)cc1OC | 106 | -127% (inactive) |
| CCOc1ccc(N(CC(=O)Nc2ccc(F)c(F)c2)S(=O)(=O)c2c(C)noc2C)cc1 | 109 | -35.5% (inactive) |
| CC(=O)Nc1ccc(NS(=O)(=O)c2ccc(Cl)c(C(=O)O)c2)cc1 | 128 | -37.3% (inactive) |
| CC(=O)c1cccc(NC(=O)CCNS(=O)(=O)c2cccc3nsnc23)c1 | 107 | -46.7% (inactive) |
| CCOc1ccccc1-n1nnnc1SCC(=O)Nc1cc2oc3ccccc3c2cc1OC | 118 | -108% (inactive) |
| COc1cccc(NC(=O)CSc2nnc(Cc3cccn3C)n2-c2ccc(F)cc2)c1 | 110 | 26.6% (inactive) |
| CCN1CCN(c2nc(C)nc3c2sc(=S)n3C)CC1 | 109 | -24.6% (inactive) |
| CCCc1[nH]nc2c1C(c1cn[nH]c1-c1ccc(F)cc1)C(C#N)=C(N)O2 (stereo not given) | 137 | -43.7% (inactive) |
| COC(=O)c1sc(N)c(C(=O)OC)c1COC(=O)C1CC(=O)N(Cc2ccco2)C1 (stereo not given) | 124 | -45.6% (inactive) |
| COC(=O)CCC(NC(=O)c1cc(-c2ccc3c(c2)OCCO3)oc1C)C(=O)OC (stereo not given) | 104 | 13.3% (inactive) |
| CSc1cccc(NC(=O)CN(C)S(=O)(=O)c2ccccc2)c1 | 111 | -183% (inactive) |
| CC(C)c1nnc(NC(=O)Cc2cccs2)s1 | 105 | -47.3% (inactive) |
| COc1ccc(NC(=O)CSc2nc3c(c(=O)n2-c2ccc(F)cc2)SCC3)c(OC)c1 | 114 | -407% (inactive) |
| CC(C)(CO)NC(=O)CCCOc1ccc(Cl)cc1Cl | 98.8 | 35.5% (inactive) |
| Cc1cc(C)n(-c2ccc(N3CCOCC3)nn2)n1 | 120 | -27.5% (inactive) |
